Assay results taken from PubChem BioAssay (NCI).
This is part of a sample that, as a whole, favours compounds with a hit. Of some 83,000 tested, about 20% had one in any assay.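 Activity criterion: percent growth below 10, measured after cells in 96-well plates were exposed to a single compound concentration for 48 hours.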 A number with no mark means an inactive call. Calls of active or inactive are those of the source.

These compounds were tested on NCI-H226 lung (assay: NCI-60 one-dose screen, 48 h (100 = growth as untreated, 0 = no growth, -100 = all killed)). Settings: 10 µM unless noted.

Structure (SMILES)	growth
C/C(CCC(=O)O)=N/Nc1ccc([N+](=O)[O-])cc1	93.3%
Nc1nc2c(c3ncncc13)C(c1cccc(C(F)(F)F)c1)Cc1ncncc1-2 (stereo not given)	55.6%
COc1ccc(-c2nc(SCC(C)C)nc(Nc3ccc([N+](=O)[O-])cc3)c2C#N)cc1	85.3%
Cn1c2c(cc(S(=O)(=O)c3ccccc3)c1=O)CCc1c-2cnn1-c1ccc(Cl)cc1	-14.8% (active)
Nc1nc2c(c3cnccc13)C(c1cccc(Cl)c1)Cc1cnccc1-2 (stereo not given)	17.2%
CCCCCSc1ccc2nc(NC(=O)OCCC)sc2c1	30.1%
CCCCCSc1ccc2nc(NC(=O)OCC)sc2c1	21.7%
Cc1c(Cc2ccccc2)c(=O)oc2c(C)c(OCc3n[nH]c(=S)o3)ccc12	84.8%
CCOC(=O)c1c(C)oc2ncnc(Nc3ccc(C(=O)NCCc4ccccc4)cc3)c12	63.2%
COc1cc(/C=C/C(=O)c2ccc(F)cc2)ccc1OCCCCOc1cc2c(cc1OC)C(=O)N1CCCC1C=N2 (stereo not given)	-8.87% (active)
C=C(C)[C@@H]1CC[C@]2(COC(=O)c3ccccc3C(=O)O)CC[C@]3(C)[C@H](CC[C@@H]4[C@@]5(C)CCCNC(C)(C)[C@@H]5CC[C@]43C)[C@@H]12	66.3%
O=C(CCCC(=O)Nc1ccc(Cn2nnc3cc(Cl)c(Cl)cc32)cc1)Nc1ccc(CN2N=NC3C=C(Cl)C(Cl)=CC32)cc1 (stereo not given)	72.7%
CCS(=O)(=O)OCCO[C@H]1Cc2cc3ccc(=O)oc3cc2OC1(C)C	98.4%
O=C1Nc2ccccc2/C1=C/c1cn(CC(O)Cn2cc(/C=C3\C(=O)Nc4ccccc43)c3ccccc32)c2ccccc12 (stereo not given)	-74.9% (active)
COC(=O)Nc1nc2ccc(C(=O)c3ccccc3N(C)C3COC3)cc2[nH]1	49.6%
COC(=O)/C=C/c1cc(O)c2oc(-c3ccc(O)c(O)c3)c(C(=O)OC)c2c1	18.2%
CC(C)OC(=O)[C@H](C)N[P@@](=O)(OC[C@@]1(C)O[C@@H](n2cc(F)c(N)nc2=O)C[C@@H]1O[P@](=O)(N[C@@H](C)C(=O)OC(C)C)Oc1ccccc1)Oc1ccccc1	96.4%
COc1cc2ncnc(Nc3ccc4c(cnn4C(=O)Nc4ccccc4)c3)c2cc1OC	103%

Structure (SMILES)	growth
Cc1nnc(/N=C2\NC(=O)/C(=C/C=C/c3ccccc3)S2)s1	78%
COC(c1ccccc1)C(Br)C(=O)c1ccccc1 (stereo not given)	92.5%
O=C1c2ccccc2CCc2ccccc21	100%
COc1cc2ncnc(-n3ncc4cc(NC(=O)Nc5ccccc5)ccc43)c2cc1OC	-13.9% (active)
COc1cc(-c2cc3cnccc3c3nc(N)c4ccncc4c23)cc(OC)c1OC	56.1%
COc1cc(OC)c(NC(=O)n2ncc3cc(Nc4ncnc5ccccc45)ccc32)cc1Cl	104%
COc1cc(OC)cc(-c2ccc(-c3ccc(C(=N)N)cc3)s2)c1	-67.5% (active)
CC1(C)NCCC[C@]2(C)[C@H]3CC=C4[C@@H]5C[C@](C)(COC(=O)c6ccccc6C(=O)O)CC[C@]5(C)CC[C@@]4(C)[C@]3(C)CC[C@@H]12	86.5%
Nc1ncn([C@@H]2O[C@H](CO)[C@@H](O)C2(F)F)c(=O)n1	52.3%
CCOC(=O)c1cc(C(=O)c2ccc(Br)cc2)n2cc(C)cc(C)c12	87.2%
Nc1nc2c(c3cnccc13)C(c1cccc(Br)c1)Cc1cnccc1-2 (stereo not given)	25.5%
O=C1/C(=C\c2cn(-c3nc(N4CCOCC4)nc(N4CCOCC4)n3)c3ccccc23)c2ccccc2N1c1c(Cl)cccc1Cl	60.1%
COc1cc2ncnc(-n3ncc4cc(NC(=O)Nc5ccc(Cl)c(C)c5)ccc43)c2cc1OC	85.9%
CC1=C[C@@H]2c3c(c(O)c(O)c4oc5cc(O)cc(O)c5c(=O)c34)[C@@H](c3cc(O)c(O)c4oc5cc(O)cc(O)c5c(=O)c34)[C@@H]2C(C)(C)C1	8.46% (active)
N=C(N)c1ccc(-c2ccc(-c3cc(Cl)cc(Cl)c3)s2)cc1	-64.7% (active)
COc1cc2ncnc(-n3ncc4cc(NC(=O)Nc5ccc(Cl)c(Cl)c5)ccc43)c2cc1OC	-63.4% (active)
COC1=CC(c2ccc[nH]2)=N/C1=C\c1[nH]c(C)c(C(=O)CCCCC(=O)NC(C)(C)C)c1C	37.3%
